Assay results: ChEMBL document CHEMBL4513216, “Probing the Open Global Health Chemical Diversity Library for Multistage-Active Starting Points for Next-Generation Antimalarials” (ACS Infect Dis, 2020)
Hit rate of the full screen: of about 69,000 compounds, about 8,600 (12%) showed an effect of 50% or more. The sample holds strong results, similar compounds and a random draw of the others, so the mix is not that of the screen.

test system: Plasmodium berghei; assay: Screen against P. berghei liver stage (PbLuc), transformed with Luciferase, at 10uM; type: functional, HepG2; details: tested at 10 uM

Structure (SMILES) | INHIBITION
CCCN(CCc1ccccn1)C(=O)CCc1cnn(C)c1 | 65.2%
CN(C)C(=O)CN1C[C@H]2CC[C@@H](C1)N(Cc1ccccc1OCCO)C2 | 59.7%
CCN(CC)C(CNS(=O)(=O)c1ccc(C(N)=O)cc1)c1ccco1 (centres undefined) | 54.3%
Cc1nn(C)c2cnn(CC(=O)NCc3ccc(F)cc3)c12 | 44.9%
Brc1ccccc1-c1nnc(CNCCn2cccn2)o1 | 29.7%
Cc1ncsc1C(=O)NCCN1CCCCCC1=O | 25.4%
Cc1nccc(N2CCCC(C)(c3[nH]ncc3C(N)=O)C2)n1 (centres undefined) | -7.66%
Cc1cccnc1CNC(=O)CC1C(=O)NCCN1CC(C)(C)C (centres undefined) | 6.29%
COc1c(C(=O)NCc2cnn(C)c2C)nnn1Cc1ccccc1 | 40.8%
CCc1nccn1CC(=O)Nc1cccc(C(=O)N(C)C)c1 | 0.0996%
COc1ccc(-c2nc(C3CCNCC3)cc3c2ncn3C)cc1 | 53%
CCOc1ccc(C(=O)Nc2ccn(CC)n2)cc1 | -125%
CCn1ccc(CN(C)C(=O)CSc2nnc(N)s2)n1 | 22.6%
Cc1cccc2c1cnn2CCCNC(=O)c1cnn(C)c1 | -17.2%
COc1ccc(-n2ccc(C(=O)N3CCN(C)CC3C)n2)cc1 (centres undefined) | 20.9%
Fc1cnc(N2CC[C@@H](N3CCOCC3)[C@@H]2Cc2ccncc2)nc1 | 21.6%
CC(C)c1noc(CCNC(=O)NCC2COc3ccccc3O2)n1 (centres undefined) | 7.24%
CC(C)CC(=O)NC1CC2(CCN(CCF)CC2)Oc2ccccc21 (centres undefined) | 34.6%
c1ccc(Cc2nnc(CN3CCCCC3Cn3cncn3)o2)cc1 (centres undefined) | 24%
CC(C)=CCN1CCN(Cc2nccn2C)C(C)C1 (centres undefined) | 35.77%
CNC(=O)CCc1cc(C)nc(C2CCN(C3CCCCC3)CC2)c1 | 15.58%
O=C1CC(C(=O)NCc2ccccc2Oc2ccccc2F)CCN1 (centres undefined) | 8.38%

Structure (SMILES) | INHIBITION
Cc1cc(C)c(CNc2nc3ccccc3cc2CO)c(=O)[nH]1 | 55.8%
CCC(C)N(Cc1cccnc1)Cc1cc2c(cc1OC)OCO2 (centres undefined) | -19.8%
O=C(Nc1nc[nH]n1)c1cc(-c2ccc(F)cc2)n[nH]1 | 16%
OC[C@@H]1CCCN1c1ccc(-c2nc(COc3ccccc3)no2)cn1 | 25.8%
COc1cc(C2CC(=O)NCc3nc4sccn4c32)cc(OC)c1O (centres undefined) | 39.3%
Fc1cccc(Nc2nc(N3CCCC3)nc3c2CNCC3)c1 | 76.8%
Cc1cccc(OC2CN(C(=O)C3CC(=O)N(C4CC4)C3)C2)c1 (centres undefined) | 31.4%
CC(C)N(C)Cc1cncc2c1CCN(C(=O)c1ccc[nH]1)C2 | 29%
Cn1cc(NC(=O)N2CCN(Cc3cscn3)CC2)ccc1=O | 48.3%
CCOCCC1(CNC(=O)c2ccncc2Cl)CCC1 | 20.4%
O=c1oc(-c2cccs2)nn1CC(O)c1ccc2c(c1)CCC2 (centres undefined) | 59.4%
NC(=O)c1csc(C(=O)N2CCCC(n3cccn3)C2)c1 (centres undefined) | 23.4%
Cc1nn(-c2ccccc2)nc1C(=O)NCC(c1ccco1)N(C)C (centres undefined) | 8.48%
Cc1cc(C(=O)N2CCCN(c3nccs3)CC2)c(C)n1C(C)C | -26.3%
c1cncc(COCc2nnn3c2CN(Cc2ccsc2)CC3)c1 | -9.26%
C/C=C(\C)CN1C[C@H](c2cccc(OC)c2)[C@@H](N)C1 | -0.273%
CN1CCCC(C(=O)N2CCC(Oc3ncccn3)CC2)C1 (centres undefined) | 30.5%
CCc1nnc(CN2CCCN(C(=O)c3ccccn3)CC2)o1 | -47.6%
Oc1ccc(Cl)cc1CNCc1cccc(C(F)(F)F)c1 | 27.4%
CN1CCO[C@@H]2CN(C(=O)Cc3cccs3)CC[C@@H]2C1 | 26.7%
CCCNC(=O)COc1ccc(-c2ccccc2)nc1 | -91.3%
Cn1ccc(C(=O)NCc2ccccc2CN2CCCC2)cc1=O | 13.6%

Structure (SMILES) | INHIBITION
CCC(C)CS(=O)(=O)NC(=O)C1CC1 (centres undefined) | 2.39%
CC(C)CN1CCC(NC(=O)c2ccc(F)cc2Cl)CC1 | -23.4%
CN(Cc1ccc(F)cc1)Cc1cc2c(cc1Br)OCCO2 | 44.8%
O=C(c1ccc(=O)[nH]n1)N1CCCC1C1CCCC1 (centres undefined) | 18%
Cc1noc(C)c1CN1C[C@@H]2COC[C@@H](C(=O)N3CCCO3)[C@@H]2C1 | 57.9%
Cc1ccc(-n2cc(C(=O)NCc3nnc4n3CCCCC4)nn2)cc1 | -21.2%
CN1CC2(CCN(C(=O)Cn3ncc4ccccc4c3=O)CC2)OC1=O | 36.3%
O=C(COCC1CC1)Nc1ncn(CC(=O)N2CCCCCC2)n1 | -32.4%
Cc1cc(O)c(OCC(=O)/N=c2\[nH]c(C)c(C)s2)cn1 | -69.4%
CNC(=O)NC(=O)C(C)N(C)CCCc1cc(-c2ccccc2)no1 (centres undefined) | -14.18%
COCCNC(=O)[C@H]1CN(c2nnc(C)s2)C[C@H]2OCC[C@@H]12 | 52.9%
Fc1cccc(Cl)c1CNCCCOc1ccccn1 | 2.61%
Cc1ccnn1CC(=O)N(C)Cc1ccc(-n2cccn2)cc1 | 21.8%
O=C(Nc1nccs1)NC1CCN(Cc2ccccc2)CC1 | 15%
Cc1ccc(NC(=O)N2CC(C(=O)NC(C)C)C3(CCOCC3)C2)cc1 (centres undefined) | 80%
CCC(CO)NCc1ccc(-c2ccc(Br)cc2)o1 (centres undefined) | -11.6%
Cc1nc(CN2CC[C@H]3[C@@H]2CCC(=O)N3c2cnn(C)c2)cs1 | -20.1%
OCc1cc2ccccc2nc1NCC1(O)CCC1 | 58.2%
c1cnc(N2CCCC(c3cc4cccnc4[nH]3)C2)nc1 (centres undefined) | 72.5%
O=C(COc1ccccc1F)NCCC(O)c1ccoc1 (centres undefined) | -16.9%
O=C(NCc1ccc(-n2cncn2)nc1)c1cc[nH]n1 | 17.9%
CN1C[C@@H](O)[C@]2(CCN(C(=O)OCc3ccccc3)C2)S1(=O)=O | 1.8%

Structure (SMILES) | INHIBITION
CN1CCC(NC(=O)[C@H]2CC[C@@H]3[C@@H](CCN3c3ncccn3)O2)CC1 | 18.5%
O=C(c1ncccc1O)N1CCN(Cc2ccco2)C(CCO)C1 (centres undefined) | 17%
Fc1ccc(-c2nc(CNCCn3cccn3)cs2)cc1 | 4.02%
O=C(O)c1ccc(Cc2cccc(F)c2)nc1 | 3.48%
CCc1ccccc1CN1CC[C@@]2(O)CCN(S(=O)(=O)N(C)C)C[C@H]2C1 | 44.6%
CC1(C)Cc2ccc(C(=O)NC3CCS(=O)(=O)C3)c(O)c2O1 (centres undefined) | 36.8%
O=C(Cc1ccccn1)N1CCC(O)(Cn2ccc3ccncc32)CC1 | -21.4%
CCC(CNC(=O)c1ccco1)N1CCc2ccccc2C1 (centres undefined) | 51.4%
Cn1cnc2c1C(COCC1CCOCC1)CN(C(=O)c1ccco1)C2 (centres undefined) | 64.9%
CNc1ncc(CN(C)Cc2cc(O)c3cccc(Cl)c3n2)cn1 | 60.4%
O=C1CO[C@@H]2CN(CC3CCOC3)C[C@H]2N1Cc1cccc(F)c1 (some centres undefined) | 27.6%
CN(CC(=O)NC1CCOCC1)C1CCCN(c2cccnn2)C1 (centres undefined) | 26.5%
O=C(O)[C@@H]1CN(C2CCCC2)C[C@H]1C1CC1 | 57.9%
CN(C)Cc1nc(C2(NC(=O)Nc3cccc(F)c3)CCCC2)no1 | 38.2%
CC(COc1ccc(F)cc1F)NC(=O)NCCN1CCOCC1 (centres undefined) | -32.4%
Cc1cccc2sc(NC(=O)CN3CCCC4(CC3)CNC(=O)O4)nc12 (centres undefined) | 38.7%
[O-][S+](CCN1CCc2[nH]nc(C(F)(F)F)c2C1)c1ccccc1 (centres undefined) | 36.3%
COc1cccc(CN2CCC3(CC2)CCN(c2ncccn2)C3)c1 | 11.3%
CCN(CC)Cc1nc2c(o1)CN(C(=O)c1ccncc1F)C2 | 3.17%
O=C1[C@H]2CN(C3CCOCC3)C[C@H]2CN1Cc1cccc(F)c1 | 1.48%
Cc1nccn1[C@@H]1CC[C@@H](N(C)S(=O)(=O)c2cccc(F)c2)[C@H]1O | 16.96%
CCC1CN(C(=O)c2ccc(O)cn2)CCC(=O)N1Cc1ccccc1 (centres undefined) | 66.8%

Structure (SMILES) | INHIBITION
CCN(CC)C(=O)CN(C)C1CCc2ccccc21 (centres undefined) | 53.5%
Cc1nc(C)n(C2CCCN(C(=O)c3ncoc3C(C)C)C2)n1 (centres undefined) | 38.5%
COCC(=O)N1CCC2(CC1)CN(c1ccccn1)CCO2 | 62.5%
CCN(Cc1cnn(C)c1)S(=O)(=O)N1CCCC1c1ccco1 (centres undefined) | 27.5%
CCCN1CCC(CC(=O)NCc2cc(O)ncn2)CC1 | 28.7%
O=C(NCc1nn(-c2ccccc2)c2c1CCC2)N1CCCC(O)C1 (centres undefined) | -49.4%
Cc1ccc(Nc2ncnc3c2CCN(CC2CCOC2)CC3)cc1 (centres undefined) | 29.8%
C[C@H]1C[C@@H]2CCN(C(=O)c3cccn3C)C[C@H]2O1 | 25%
CC(C)(C)n1ncc2c1CCCC2NCc1ccc2c(c1)OCCO2 (centres undefined) | 93.1%
CCOc1ncccc1NC(=O)NC1CCCN(c2ncccn2)C1 (centres undefined) | 30.8%
CC(=O)c1cn(CC(=O)N[C@H](C(=O)O)C(C)C)c2ccccc12 | 35.1%
CCOC(=O)CN1CCC2(CC1)CC(=O)c1ccc3ccccc3c1O2 | 31.2%
Cc1oc(C(=O)Nc2ccccc2F)cc1S(N)(=O)=O | 17.5%
CCCN1CCCn2c(nc(CNC(=O)c3ccsc3)cc2=O)C1 | 18.5%
Nc1nc2c(c(N3CCSCC3)n1)CCN(Cc1ccccn1)CC2 | 66.5%
c1coc(COCc2ncn3c2CN(Cc2cccs2)CCC3)c1 | 56.7%
Clc1ccc(OCCCN2CCOC(Cn3cncn3)C2)cc1 (centres undefined) | 66.2%
COc1ccnc(CN2CCC(O)(c3ccc(C)cn3)CC2)c1OC | -23.4%
CN(C)C(=O)[C@H]1CO[C@H]2CCN(c3ncc(F)cn3)C[C@H]2C1 | 34.2%
Cc1nnc(N2C[C@H](OCCCn3cccn3)[C@H]3OCCC[C@H]32)s1 | 43.9%
O=C(N[C@H]1CN(Cc2ccsc2)[C@@H]2CCCO[C@H]12)C1CC1 | 48.2%
